Assay [1] is described as follows: optical density shifts of acrAB sulA E. coli – strain DRC41, OD650, 48 h, E. coli filamentation inducer project, primary screen (AID 1152).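 Further: E. coli MC1000 strain DRC41 lacking acrAB efflux pump and sulA.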 To be noted: higher = more signal, called active from +8 up or from −8 down.
Assay [2] in a line: probe aLefty1 binding on compound microarray – biochemical, small-molecule microarray, 635/667 nm fluorescence, primary screen (AID 1153).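 Further: score merges spot fluorescence with signal-to-noise ratio from the scanned slide images.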 As to conditions: higher = more signal.
A short description of assay [3]: plasmodial surface anion channel blockers, osmotic lysis – cell-based, P. falciparum Indochina, OD700, 1 h, primary screen (AID 1154). To be noted: P. falciparum Indochina infected RBC osmotic lysis, higher = more signal, called active from +8 up or from −8 down.
Assay [4] in a line: plasmodial surface anion channel blockers, osmotic lysis – cell-based, P. falciparum Indochina, OD700, 2 h, primary screen (AID 1155).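 Further: lysis reports solute entry through the parasite surface anion channel PSAC.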 As to conditions: P. falciparum Indochina infected erythrocytes, higher = more signal, called active from +8 up or from −8 down.
Assay [5] in a line: changes in parasitized red cell lysis, either direction – P. falciparum Indochina, OD700, 3 h, PSAC antagonist project, primary screen (AID 1156). As to conditions: P. falciparum-infected erythrocytes, osmotic lysis, higher = more signal, called active from +8 up or from −8 down.
Assay [6] can be described thus: plasmodial surface anion channel blockers, osmotic lysis – cell-based, P. falciparum Indochina, OD700, 18 h, primary screen (AID 1157). As to conditions: P. falciparum Indochina infected erythrocytes, osmotic lysis OD700, 18 h; higher = more signal, called active from +8 up or from −8 down.
Assay [7] in a line: S6 kinase pathway phospho-S6 level changes – cell-based, A549, cytoblot, luminescence, serum-stimulated, primary screen (AID 1158).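 Further: serum-stimulated A549 lung adenocarcinoma cells; signal is phosphorylated S6 detected by cytoblot immunostaining with HRP secondary.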 As to conditions: 5 h, higher = more signal.
In assay [8] the target is NADPH oxidase 2 (Homo sapiens) (UniProt P04839). Description: compounds shifting NOX2 Amplex Red fluorescence – cell-based, HEK293-NOX2, PMA-stimulated, NOX inhibitor project, primary screen (AID 1159). Further: test concentration not given here. As to conditions: 45 min, higher = more signal, called active from +8 up or from −8 down.
Chain of NADPH oxidase 2 (Homo sapiens) (P04839 whole entry, looked up): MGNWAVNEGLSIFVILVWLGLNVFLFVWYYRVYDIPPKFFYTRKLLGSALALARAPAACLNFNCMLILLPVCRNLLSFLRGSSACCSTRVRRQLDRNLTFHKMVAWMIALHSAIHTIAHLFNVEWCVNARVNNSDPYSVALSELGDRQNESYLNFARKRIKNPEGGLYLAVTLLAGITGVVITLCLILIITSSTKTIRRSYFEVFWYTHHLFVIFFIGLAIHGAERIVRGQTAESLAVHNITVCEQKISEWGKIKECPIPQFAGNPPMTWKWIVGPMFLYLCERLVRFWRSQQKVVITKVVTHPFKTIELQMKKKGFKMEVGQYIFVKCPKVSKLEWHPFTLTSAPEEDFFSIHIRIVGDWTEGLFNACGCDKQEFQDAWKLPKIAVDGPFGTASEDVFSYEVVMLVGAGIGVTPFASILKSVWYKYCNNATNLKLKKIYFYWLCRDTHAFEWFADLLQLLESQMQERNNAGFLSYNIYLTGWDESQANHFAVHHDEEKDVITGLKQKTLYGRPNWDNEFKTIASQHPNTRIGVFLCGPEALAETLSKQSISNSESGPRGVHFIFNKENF
Assay [9] has as its target NADPH oxidase 4 (Homo sapiens) (UniProt Q9NPH5). The assay is described as follows: compounds shifting NOX4 Amplex Red fluorescence – cell-based, HEK293-NOX4, tetracycline-induced, NOX inhibitor project, primary screen (AID 1160). As to conditions: HEK293-NOX4, Amplex Red H2O2 fluorescence, 45 min; higher = more signal, called active from +8 up or from −8 down.
The target of assay [10] is NADPH oxidase 5 (Homo sapiens) (UniProt Q96PH1). Description: compounds shifting NOX5 Amplex Red fluorescence – cell-based, HEK293-NOX5, NOX inhibitor project, primary screen (AID 1161). To be noted: HEK293-NOX5, ionomycin, 45 min, higher = more signal.
Chain of NADPH oxidase 5 (Homo sapiens) (Q96PH1 whole entry, looked up): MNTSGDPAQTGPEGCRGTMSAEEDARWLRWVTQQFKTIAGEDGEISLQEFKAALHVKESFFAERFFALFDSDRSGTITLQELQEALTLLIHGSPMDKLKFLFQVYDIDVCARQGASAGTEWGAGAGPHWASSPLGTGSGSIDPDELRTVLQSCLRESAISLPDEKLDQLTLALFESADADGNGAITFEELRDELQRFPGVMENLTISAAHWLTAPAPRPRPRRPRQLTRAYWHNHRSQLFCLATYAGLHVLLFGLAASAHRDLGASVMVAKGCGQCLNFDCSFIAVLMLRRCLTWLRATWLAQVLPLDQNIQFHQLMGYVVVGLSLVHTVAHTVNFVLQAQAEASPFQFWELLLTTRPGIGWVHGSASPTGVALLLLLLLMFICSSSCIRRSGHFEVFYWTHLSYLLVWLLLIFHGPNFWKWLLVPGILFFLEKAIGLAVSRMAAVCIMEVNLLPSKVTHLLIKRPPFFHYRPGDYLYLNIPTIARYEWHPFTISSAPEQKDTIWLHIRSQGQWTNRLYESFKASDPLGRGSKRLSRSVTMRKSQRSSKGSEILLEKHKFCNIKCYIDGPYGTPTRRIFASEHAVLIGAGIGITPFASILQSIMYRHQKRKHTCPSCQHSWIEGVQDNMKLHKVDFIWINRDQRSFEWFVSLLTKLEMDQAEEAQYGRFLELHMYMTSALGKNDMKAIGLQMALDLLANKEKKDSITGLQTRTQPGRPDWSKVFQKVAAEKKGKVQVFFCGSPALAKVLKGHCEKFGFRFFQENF

The source made the active and inactive calls.

13 compounds from PubChem BioAssay can be followed below.

Chain of NADPH oxidase 4 (Homo sapiens) (Q9NPH5 whole entry, looked up): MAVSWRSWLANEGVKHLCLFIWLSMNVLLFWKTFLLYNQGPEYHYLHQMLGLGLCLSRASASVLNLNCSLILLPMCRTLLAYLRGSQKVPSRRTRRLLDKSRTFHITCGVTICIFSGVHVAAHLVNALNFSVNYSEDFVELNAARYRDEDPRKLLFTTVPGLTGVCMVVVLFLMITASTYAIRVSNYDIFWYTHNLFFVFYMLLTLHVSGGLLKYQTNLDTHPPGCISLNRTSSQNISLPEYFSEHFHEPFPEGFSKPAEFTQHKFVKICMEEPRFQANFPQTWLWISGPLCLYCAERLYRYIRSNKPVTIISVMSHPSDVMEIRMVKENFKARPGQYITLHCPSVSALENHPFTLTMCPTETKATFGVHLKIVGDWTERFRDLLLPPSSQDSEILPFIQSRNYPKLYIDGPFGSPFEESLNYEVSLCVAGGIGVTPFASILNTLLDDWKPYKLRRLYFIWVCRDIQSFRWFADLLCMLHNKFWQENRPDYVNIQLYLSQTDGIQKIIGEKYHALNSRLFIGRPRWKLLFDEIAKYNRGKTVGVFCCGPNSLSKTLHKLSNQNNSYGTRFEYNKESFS

Take `C=CC[C@@H](OC(=O)Nc1ccc(OC)cc1)c1ccc(O)c2ccccc12`: the z-score in assay [1] was 0.122 (inactive); in assay [3] it was 3.63 (inactive); in assay [4] it was 0.661 (inactive); in assay [5] it was -0.335 (inactive); in [6], 0.279 (inactive); in assay [7], 0.229. Moreover, the z-score in assay [8] is -6.06 (inactive); in assay [9], -1.69 (inactive); in assay [10], -0.308. In [2], the composite z-score was -0.0615.

With `CCCC[C@H]1OB(O)C[C@H]2C1=C(C)C[C@H]1C(=O)N(Cc3ccccc3)C(=O)[C@H]12`, the z-score in assay [1] was 1.53 (inactive); in assay [3], 1.27 (inactive); in assay [4], 0.0503 (inactive); in assay [5], -0.348 (inactive); in [6] it was 0.157 (inactive); in assay [7] it was 0.918. Besides, the z-score in assay [8] is 0.0393 (inactive); in [9], 0.765 (inactive); in assay [10], 0.789. The composite z-score in assay [2] was -0.147.

Turning to `CC(C)CNC(=O)[C@@]1(c2ccc([N+](=O)[O-])cc2)CC(=O)N(CC23CC4CC(CC(C4)C2)C3)[C@@H]1c1ccc(CO)cc1I`, the z-score was -0.998 (inactive) in assay [1]; 17.2 (active) in assay [3]; 3.11 (inactive) in [4]; 2.73 (inactive) in [5]; 1.41 (inactive) in assay [6]; -0.472 in assay [7]. For the same compound, the z-score in assay [8] is 2 (inactive); in assay [9], -1.12 (inactive); in [10], 1.75. For the same compound, in assay [2], the composite z-score was -0.0114.

In the case of `O=C1O[C@@H](c2ccccc2)[C@@H](c2ccccc2)N2[C@@H](c3ccc(O)cc3)[C@]3(C(=O)Nc4ccc(C#CC5(O)CCCCCC5)cc43)[C@@H](C(=O)N3CCCCCCC3)[C@H]12`, the z-score in [1] was 0.489 (inactive); in [3], 1.32 (inactive); in [4], 0.836 (inactive); in [5], 1.17 (inactive); in assay [6] it was 0.564 (inactive); in [7], 0.181. The z-score in assay [8] was 1.1 (inactive); in assay [9], 1.09 (inactive); in assay [10] it was 0.682. The compound further had a composite z-score in assay [2] of 2.77.

On to `O=C1C2C=CC(C(O)c3ccc(-c4ccccc4)s3)N(n3cnnc3)C2C(=O)N1Cc1ccccc1` (stereo not given), for which the z-score in assay [1] was -0.613 (inactive); in assay [3], 2.44 (inactive); in assay [4], 1.41 (inactive); in assay [5], 0.605 (inactive); in assay [6] it was 0.832 (inactive); in assay [7] it was 0.0424. Also, the z-score in assay [8] is -0.547 (inactive); in assay [9], -0.149 (inactive); in assay [10], -0.918. Besides, the composite z-score in [2] is 0.284.

`O=C(CCN1CCOCC1)c1cccc(O)c1`: the z-score was -0.202 (inactive) in assay [1]; 0.205 (inactive) in [3]; -1.48 (inactive) in assay [4]; -0.582 (inactive) in assay [5]; -1.68 (inactive) in assay [6]; 0.4 in [7]. Besides, the values for the z-score in [8], in [9] and in assay [10] were -2.74 (inactive), -0.206 (inactive) and 1.72, respectively. For the same compound, the composite z-score in assay [2] stood at 0.154.

Take `[N-]=[N+]=Nc1ccccc1[C@H]1OC(c2ccc(OCCCO)cc2)=N[C@@]1(CCS(=O)(=O)c1ccccc1)C(=O)O`: the z-score is 0.671 (inactive) in [1]; 31.2 (active) in assay [3]; 24.9 (active) in assay [4]; 1.32 (inactive) in [5]; 4.75 (inactive) in assay [6]; -0.351 in assay [7]. Moreover, the z-score is -2.11 (inactive) in assay [8], 0.851 (inactive) in [9] and -0.73 in [10]. For the same compound, in assay [2], the composite z-score worked out at 0.373.

In the case of `C=CCOC(=O)[C@H]1[C@@H]2C(=O)O[C@@H](c3ccccc3)[C@@H](c3ccccc3)N2[C@@H](c2ccc(OCCOC(=O)[C@@H]3C[C@@H]4C(=O)NCC(=O)N4[C@@H]3c3ccc(O)cc3)cc2)[C@]12C(=O)Nc1ccccc12`, the z-score in [1] is 2.47 (inactive); in assay [3] it was 1.77 (inactive); in assay [4], -0.0123 (inactive); in assay [5], 0.708 (inactive); in [6], -0.513 (inactive); in assay [7], 1.14. Besides, the z-score in assay [8] is 2.07 (inactive); in assay [9], 1.31 (inactive); in assay [10] it was 1.1. In assay [2], this compound returned a composite z-score of 0.3.

As to `COC(=O)c1ccc(C(O)C2C=CC3C(=O)N(c4ccccc4)C(=O)C3N2Nc2ccc(C#N)cc2)o1` (stereo not given), the z-score in assay [1] was -0.855 (inactive); in assay [3] it was 6.87 (inactive); in assay [4], 1.66 (inactive); in assay [5] it was 1.36 (inactive); in [6], 0.975 (inactive); in [7], -0.757. Besides, the z-score in [8] is -0.499 (inactive); in assay [9], -4.57 (inactive); in assay [10], -2.23. Besides, the composite z-score in [2] is 0.117.

As for `O=C1C=CC(=O)[C@@H]2CC(COc3ccccc3)=C3[C@@H](CCc4ccccc4)OB(O)C[C@@H]3[C@H]12`, the z-score was -0.365 (inactive) in [1]; 3.41 (inactive) in assay [3]; -0.0365 (inactive) in assay [4]; -0.0433 (inactive) in assay [5]; 0.0107 (inactive) in assay [6]; 0.0482 in assay [7]. Besides, the z-score in assay [8] is -0.511 (inactive); in assay [9] it was -3.32 (inactive); in assay [10], -5.88. This compound yielded a composite z-score in assay [2] of 0.0491.

With `O=C1O[C@@H](c2ccccc2)[C@@H](c2ccccc2)N2[C@@H](c3ccc(OCCO)cc3)[C@]3(C(=O)Nc4ccc(C#CC5=CCCCC5)cc43)[C@@H](C(=O)O)[C@H]12`, the z-score is -0.584 (inactive) in [1]; -3.36 (inactive) in [3]; -1.76 (inactive) in assay [4]; -10.6 (active) in assay [5]; -0.957 (inactive) in assay [6]; -0.106 in assay [7]. The z-score in [8] was 1.67 (inactive); in assay [9] it was -1.08 (inactive); in assay [10], -0.216. In addition, the composite z-score in assay [2] is -0.0827.

For the compound `O=C1C2C=CC(C(O)c3ccc(F)cc3)N(Nc3ccccc3)C2C(=O)N1c1ccccc1` (stereo not given), the z-score was -0.789 (inactive) in [1]; 10.2 (active) in [3]; 2.02 (inactive) in assay [4]; 0.0089 (inactive) in assay [5]; 1.24 (inactive) in [6]; -0.931 in [7]. Moreover, the z-score is -1.77 (inactive) in assay [8], -3.42 (inactive) in [9] and -1.96 in [10]. The composite z-score in [2] was determined as 0.374.

`O=C1O[C@@H](c2ccccc2)[C@@H](c2ccccc2)N2[C@@H](c3ccc(OCCO)cc3)[C@]3(C(=O)Nc4ccccc43)[C@@H](C(=O)Nc3nc4ccccc4s3)[C@H]12`: the z-score in [1] was 0.515 (inactive); in assay [3] it was 5.55 (inactive); in [4], 2.55 (inactive); in assay [5], 1.37 (inactive); in assay [6] it was 2.01 (inactive); in assay [7], 0.298. The z-score was 1.68 (inactive) in [8], 1.24 (inactive) in assay [9] and 1.63 in [10]. The compound also showed a composite z-score in [2] of 0.919.
